# Screening results as filed in PubChem.
# MEX-5 binding – C. elegans MEX-5 TCR-2 RNA binding activity. 0.38% of 300,000 active. MEX-5/FITC-TCR2 RNA binding, fluorescence polarization; hits give low values. activity score (negative = inhibition of binding), % at 10 µM. Q9XUB2;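 active = inhibition past about -25% in most replicates, and total fluorescence under double the plate's negative control median, limit read from the data; inconclusive = replicates evenly split on the limit, or fluorescence at least double controls; inactive = too little inhibition in most replicates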
# Target sequence (Q9XUB2 whole entry, looked up): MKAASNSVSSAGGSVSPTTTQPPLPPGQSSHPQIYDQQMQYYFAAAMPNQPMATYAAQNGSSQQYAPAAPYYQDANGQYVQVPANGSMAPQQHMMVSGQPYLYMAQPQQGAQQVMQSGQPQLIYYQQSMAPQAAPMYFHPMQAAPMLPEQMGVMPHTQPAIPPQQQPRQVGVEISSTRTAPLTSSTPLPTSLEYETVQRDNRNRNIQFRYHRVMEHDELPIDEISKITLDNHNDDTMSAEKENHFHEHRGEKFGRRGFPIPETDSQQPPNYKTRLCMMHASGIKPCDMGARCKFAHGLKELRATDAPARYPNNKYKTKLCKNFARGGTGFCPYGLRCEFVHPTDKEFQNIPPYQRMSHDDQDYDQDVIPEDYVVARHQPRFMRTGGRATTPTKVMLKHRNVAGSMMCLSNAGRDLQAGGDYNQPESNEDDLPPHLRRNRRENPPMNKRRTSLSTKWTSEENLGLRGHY
# EBV gp42 block – EBV gp42 inhibition; Fluorescence polarization binding assay, mP read-out; inhibition, % (tested at 21.74 µM); 0.42% of 220,000 active; AID 1085; in the data active = inhibition above about 50%
# MCL1-BIM inh – disrupts human MCL1 binding to BIM-BH3 peptide; Q07820; GST-MCL1 / FITC-Bim-BH3 fluorescence polarization; inhibition, % at 10.9 µM; 0.68% of 320,000 active; AID 2057;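 active = inhibition above the mean inhibition of all tested compounds plus 3 SD, set per campaign, cut at about 40% in these data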;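 also: higher means more loss of mP so more displacement of Bim peptide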
# BCLXL inh – Bcl-xL (human) inhibition; Q07817; GST-Bcl-xL / FITC-Bim BH3 peptide fluorescence polarization; inhibition, % at 10.9 µM; 0.7% of 320,000 active;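 active = inhibition above the mean of all tested compounds plus 3 SD, cutoff set per campaign, cut at about 30% in these data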;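 also: inhibitors lower millipolarization by displacing the labeled peptide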
# eLon inh – inhibits E. coli Lon protease; P0A9M0; purified E. coli Lon protease, fluorescence polarization; inhibition, % at 7.94 µM; 0.42% of 360,000 active; in the data active = inhibition above about 13%, passing the limit was not always enough
# GLD-1 RNA inh – GLD-1-TGE RNA interaction inhibition (C. elegans); Q17339; purified GLD-1 + fluorescein TGE RNA, fluorescence polarization; inhibition, % at 5.96 µM; 0.44% of 320,000 active; AID 2280;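 active = percent inhibition above a per-plate cutoff, the plate mean of test compounds plus 3 SD, cut at about 30% in these data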
# Bcl-xL conf – counter-screen for MCL1 inhibitors: confirmation of human Bcl-xL inhibitors; GST-Bcl-xL / FITC-Bim BH3 peptide FP binding; AID 2166; shares compounds with MCL1-BIM inh; 54% of 1,700 active; inhibition, % at 10.9 µM;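 active = inhibition above a cutoff equal to the mean inhibition of all tested compounds plus 3 SD, cut at about 30% in these data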
# MCL1 BIM confirm – confirmation of human MCL1 and BIM-BH3 interaction inhibitors; shares compounds with MCL1-BIM inh; GST-MCL1 / FITC-Bim-BH3 fluorescence polarization; 61% of 1,700 active; inhibition, % at 10.9 µM;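 active = inhibition above the average of all tested compounds plus 3 SD, cut at about 40% in these data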
# Hits are given with their value; i = inactive; ? = inconclusive; nt = no result shown; + = active, no number. Most compounds without a hit are left out; they make up all but 1.5% or so of the library.
SMILES,MEX-5 binding,EBV gp42 block,MCL1-BIM inh,BCLXL inh,eLon inh,GLD-1 RNA inh,Bcl-xL conf,MCL1 BIM confirm
C[C@@H]1CN([C@@H](C)CO)C(=O)CCCn2nncc2CO[C@H]1CN(C)Cc1ccccc1,nt,nt,nt,nt,i,nt,nt,nt
C[C@H](NC(=O)C1CC(=O)N(c2ccc3c(c2)OCCO3)C1)C(=O)NC1CCCC1 (some centres not stated),i,nt,i,i,i,i,nt,nt
COc1ccccc1CNC(=O)/C=C/c1ccc(Br)o1,i,i,42,i,i,i,i,i
COc1cc(Cl)c(C)cc1NC(=O)CSc1sc2c(O)cc(=O)[nH]c2c1C#N,i,nt,43,i,i,i,i,i
COc1ccc(NC(=O)CCl)cn1,-60,71,111,105,nt,82,84,115
CCN1/C(=C/c2ccc3cc(C)cc(C)c3[n+]2CC)Sc2cc(C)ccc21,nt,i,nt,nt,i,nt,nt,nt
CC1(C)Cc2c(cnn2-c2cccc(F)c2)C(NC(=O)Cn2cccn2)C1 (configuration not stated),i,nt,nt,nt,i,nt,nt,nt
c1ccc(CN(Cc2ccccc2)c2nn[nH]n2)cc1,i,i,46,i,i,i,i,i
Nc1cc2c(cc1[N+](=O)[O-])OCO2,i,i,44,i,i,i,41,78
COc1ccc(NS(=O)(=O)c2ccc3c(c2)[C@H]2C=CC[C@H]2[C@@H](c2ccc(C(=O)O)cc2)N3)cc1,-61,nt,54,i,i,i,i,i
CN(Cc1nc2ccccc2c(=O)[nH]1)C(=O)c1ccc(NC(=O)CSc2nnnn2C)cc1,nt,nt,44,i,i,i,i,i
c1ccc2sc(N3CCN(Cc4nnnn4CC4CCCO4)CC3)nc2c1 (configuration not stated),i,i,i,i,i,i,nt,nt
N=c1c(C(=O)NCCc2ccccc2)cc2c(=O)n3ccccc3nc2n1CCCN1CCOCC1,i,nt,i,i,i,i,nt,nt
Brc1ccc(C2Nc3cccc4cccc(c34)N2)cc1,nt,nt,nt,nt,i,nt,nt,nt
Cc1ccccc1N1CCN(C2=NC(=O)/C(=C\c3cccs3)S2)CC1,i,i,46,i,i,i,i,i
Cc1ccc(N(CC(=O)NCc2ccco2)C(=O)CNS(=O)(=O)c2ccccc2)c(C)c1,i,nt,42,i,i,i,i,i
COc1ccccc1C(=O)NCCC(=O)N1CCN(S(=O)(=O)c2ccccc2C(F)(F)F)CC1,nt,nt,nt,nt,i,nt,nt,nt
CCOC(=O)c1cnc2cc(C)ccn2c1=O,i,i,i,i,i,i,nt,nt
O=Cc1cccc(OC(=O)/C=C/c2ccco2)c1,i,nt,50,i,i,i,i,52
Cc1cc(O)ccc1-c1cc(C(=O)NCc2ccc(F)cc2)[nH]n1,nt,nt,nt,nt,i,nt,nt,nt
Cc1cc(C(=O)N2CCCC(C)(C(=O)NS(=O)(=O)C3CC3)C2)nn1C(C)(C)C (configuration not stated),nt,nt,nt,nt,i,nt,nt,nt
COc1ccc(NC(=O)Nc2cccc(C(F)(F)F)c2)cn1,i,i,i,i,i,i,nt,nt
O=Cc1ccc(-c2ccccc2C(=O)O)o1,i,i,i,i,i,i,nt,nt
COc1ccc(N2CC(C(=O)Nc3ccncc3)CC2=O)cc1 (configuration not stated),i,nt,i,i,i,i,nt,nt
COc1cc(N=Nc2ccccc2C(=O)O)ccc1O,i,i,i,i,i,i,nt,nt
SMILES,MEX-5 binding,EBV gp42 block,MCL1-BIM inh,BCLXL inh,eLon inh,GLD-1 RNA inh,Bcl-xL conf,MCL1 BIM confirm
O=C(COC(=O)c1ccc([N+](=O)[O-])s1)Nc1ncc(C(F)(F)F)cc1Cl,i,i,+,i,i,i,i,i
CCOC(=O)C1CCN(C(=O)Nc2ccc3nc(-c4ccco4)c(-c4ccco4)nc3c2)CC1,i,i,143,101,i,56,68,100
CC(C)(C)c1cc(C(=O)O)n[nH]1,i,i,48,i,i,i,i,i
O=C(COC(=O)c1ccc(O)cc1O)NC12CC3CC(CC(C3)C1)C2,nt,nt,158,139,i,100,i,i
COC(=O)C1Sc2[nH]c(=O)sc2C(c2ccc(Cl)cc2)C1C(=O)OC (configuration not stated),i,i,i,i,i,i,nt,nt
O=C(O)c1ccccc1-c1ccc(/C=c2\sc3nc4cc(Br)cnc4n3c2=O)o1,i,i,60,38,i,i,i,i
CN(C)c1ccc(NC2=C(Cl)C(=O)c3ccccc3C2=O)cc1,i,i,41,i,i,i,32,i
O=C(CN1CCCc2ccccc21)NCc1ccccc1Cl,i,i,68,62,i,i,i,i
CCN1CCc2c(C#N)c(N3CCOCC3)nc(NCc3ccccc3)c2C1,i,nt,nt,nt,i,nt,nt,nt
Cc1ccccc1C1C(C#N)=C2N=C(N)c3c(sc4c3CCCCC4)N2C2=C1C(=O)CCC2 (configuration not stated),i,i,67,61,i,49,53,68
CC(=O)c1ccc2c(c1)C1C=CCC1C(c1ccc(S(=O)(=O)N3CCOCC3)cc1)N2 (configuration not stated),nt,i,i,i,i,i,nt,nt
CN(C)c1ccc(C=C2SC(=S)N(Cc3ccco3)C2=O)cc1,nt,nt,nt,nt,i,nt,nt,nt
Cc1ccnc(Nc2nc(-c3ccc(O)c(O)c3)cs2)c1,i,nt,42,i,i,i,36,42
CC(c1ccccc1)N1CC(C(=O)N2CCN(Cc3ccc(C#N)cc3)CC2)CC1=O (configuration not stated),nt,nt,nt,nt,i,nt,nt,nt
Cn1c(=O)c2cc(NC(=O)NCc3ccccc3)ccc2n1C/C=C/c1ccccc1,nt,nt,nt,nt,i,nt,nt,nt
C=CCn1c(C)cc(C(=O)CSc2n[nH]c(N)n2)c1C,i,i,47,i,i,i,i,i
CCCCN1C(=O)C(CC(=O)NC2CCCC2)CC(C(=O)N2CCOCC2)=C1C (configuration not stated),nt,nt,nt,nt,i,nt,nt,nt
Oc1ccc(N=C/C=C/c2ccc(Br)cc2)cc1-c1nc2ccccc2s1,i,i,48,46,nt,i,i,i
CCN(C(=O)c1c(C)noc1C)c1c(N)n(Cc2ccccc2)c(=O)[nH]c1=O,nt,nt,i,i,i,i,nt,nt
CC1(C)CC(=O)C(C2C3=C(CC(C)(C)CC3=O)Oc3c(Br)cc(Br)cc32)=C(O)C1 (configuration not stated),i,nt,i,i,i,i,nt,nt
CSc1nc(NCCOCCO)c2sc3nc(-c4ccco4)c4c(c3c2n1)CCC4,i,i,69,i,i,i,i,67
CC(C)OCCCn1c(=NC(=O)c2cccs2)c(C#N)cc2c(=O)n3ccccc3nc21,?,i,114,106,i,58,i,i
COc1ccc(Cn2nnnc2CN(Cc2cc3ccc(C)cc3[nH]c2=O)C2CCCC2)cc1,i,i,i,i,i,i,nt,nt
Cc1cc(C)cc(OCC(=O)OCC(=O)N(CC(C)C)c2c(N)n(Cc3ccccc3)c(=O)[nH]c2=O)c1,i,nt,i,i,i,i,nt,nt
